nsP2pro inh: Primary qHTS for inhibitors of NSP2Pro chikungunya virus (CHIKV). Potency, µM (titrated, usually from 24.9 µM), actives largely listed as inhibitors. AID 1964107, 2024. 31,000 tested, 1.1% active. Polyprotein P1234 (Chikungunya virus (strain S27-African prototype)), Q8JUX6. FRET peptide cleavage, nsP2pro, fluorescence 1 h; note: nearly all actives have a fitted effect of over 60% in size
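Recombinant nsP2pro (150 nM) was preincubated with compound 15 min at room temperature in 10 mM Tris-HCl pH 8.0, 0.01% Tween 20. Peptide 2 FRET substrate (2.5 uM) was then added and fluorescence read after 1 h. Seven-point series, up to 25 uM.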
CHIKV nsP2 cell: Secondary cell base assay for inhibitors of NSP2Pro Chikungunya virus (CHIKV); shares compounds with nsP2pro inh; cell-based CHIKV nsP2 protease reporter assay; Potency, µM (highest dose often 51.1 µM), hits mostly inhibitors; 450 tested, 10% active; AID 1964100, 2024; note: nearly all actives have a fitted effect of over 70% in size
Target sequence (Q8JUX6 220-798 limits assumed): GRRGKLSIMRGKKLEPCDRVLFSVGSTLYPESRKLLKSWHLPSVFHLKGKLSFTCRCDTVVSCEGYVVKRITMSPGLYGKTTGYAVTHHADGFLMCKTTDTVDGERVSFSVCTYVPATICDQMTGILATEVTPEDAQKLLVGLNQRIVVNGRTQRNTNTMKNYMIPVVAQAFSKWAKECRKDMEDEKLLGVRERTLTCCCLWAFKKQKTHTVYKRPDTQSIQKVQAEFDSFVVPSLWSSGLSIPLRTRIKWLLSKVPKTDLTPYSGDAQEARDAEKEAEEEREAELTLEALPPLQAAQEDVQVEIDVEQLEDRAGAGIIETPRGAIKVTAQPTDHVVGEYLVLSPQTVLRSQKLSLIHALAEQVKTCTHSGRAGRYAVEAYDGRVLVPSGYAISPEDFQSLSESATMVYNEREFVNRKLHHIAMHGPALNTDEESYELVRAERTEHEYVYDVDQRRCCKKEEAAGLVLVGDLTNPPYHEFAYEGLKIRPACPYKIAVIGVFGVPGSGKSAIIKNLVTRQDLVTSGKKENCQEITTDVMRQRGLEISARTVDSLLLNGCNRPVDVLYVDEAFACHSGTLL
NSP2 full ctr: Selectivity profile for inhibitors of NSP2Pro chikungunya virus (CHIKV): Full length NSP2 enzyme counterscreen (CHIKV-NSP2); shares compounds with nsP2pro inh; Full-length CHIKV NSP2 protease enzymatic counterscreen; Potency, µM (highest dose often 50.7 µM), most hits filed as inhibitors; 410 tested, 39% active; AID 1964101, 2024; note: nearly all actives have a fitted effect of over 65% in size
Furin counter: Selectivity profile for inhibitors of NSP2Pro chikungunya virus (CHIKV): Human furin counterscreen; Recombinant human furin enzymatic counterscreen, fluorogenic substrate; Potency, µM (top dose mostly 50.6 µM), usual class: inhibitors; shares compounds with nsP2pro inh; 410 tested, 6% active
NS23 peptide cs: Selectivity profile for inhibitors of NSP2Pro chikungunya virus (CHIKV): Endogenous NS2/3 peptide Counterscreen; shares compounds with nsP2pro inh; Purified CHIKV nsP2 protease, endogenous NS2/3 peptide cleavage; Potency, µM (series often up to 51 µM), hits mostly inhibitors; 410 tested, 34% active; AID 1964103, 2024; note: nearly all actives have a fitted effect of over 55% in size
Papain counter: Selectivity profile for inhibitors of NSP2Pro chikungunya virus (CHIKV): Papain Counterscreen; shares compounds with nsP2pro inh; purified papain protease activity, enzymatic inhibition; Potency, µM (doses to about 51 µM), actives largely listed as inhibitors; 410 tested, 5% active; AID 1964104, 2024
nsP2pro confirm: Confirmatory qHTS for inhibitors of NSP2Pro chikungunya virus (CHIKV). AID 1964105, 2024. Potency, µM (doses to about 25.5 µM), most hits filed as inhibitors. 410 tested, 43% active. shares compounds with nsP2pro inh. CHIKV nsP2 protease enzymatic activity, qHTS; note: nearly all actives have a fitted effect of over 75% in size
HCV NS3 counter: Selectivity profile for inhibitors of NSP2Pro chikungunya virus (CHIKV): NS34A-HCV Counterscreen | shares compounds with nsP2pro inh | HCV NS3/4A protease biochemical counterscreen | Potency, µM (series often up to 50.9 µM), hits mostly inhibitors | 410 tested, 20% active | AID 1964106, 2024; note: nearly all actives have a fitted effect of over 55% in size
Of the large screens only hits and unclear results are named; the others gave an inactive call (follow-up assays come after a bar, where shown); ! = a repeat was not active. This is one part of a sample in which hits are shown more often than they occur. Calls come from the whole dose curve.

O=C(/C=C/c1ccc(O)cc1)O[C@H]1[C@@H]2C=CO[C@@H](O[C@@H]3O[C@H](CO)[C@@H](O)[C@H](O)[C@H]3O)[C@@H]2[C@@]2(CO)O[C@@H]12	none
CCOC(=O)CC(SP(=S)(OC)OC)C(=O)OCC (centres undefined)	nsP2pro inh 8.8µM | CHIKV nsP2 cell inactive | NSP2 full ctr 23µM | Furin counter inactive | NS23 peptide cs 18µM | Papain counter inconclusive | nsP2pro confirm 5.7µM | HCV NS3 counter inactive
C/C(=C(\CCOP(=O)(O)O)SC(=O)c1ccccc1)N(C=O)Cc1cnc(C)nc1N	none
O=C(CSc1ncc(S(=O)(=O)c2ccc(Br)cc2)c(=O)[nH]1)NCc1ccccc1Cl	none
C[C@@H]1CC[C@]2(C)C(C[C@@H](O)[C@H](O)[C@]23CO3)[C@@]1(C)CCc1ccoc1 (some centres undefined)	none
N#Cc1ccc(-c2ccc(C3Nc4ccccc4C(=O)N3O)o2)cc1 (centres undefined)	nsP2pro inh 10µM | CHIKV nsP2 cell 23µM | NSP2 full ctr inactive | Furin counter inactive | NS23 peptide cs inactive | Papain counter inactive | nsP2pro confirm inconclusive | HCV NS3 counter inactive
CC1=C2C(=O)C=C(CO[C@@H]3O[C@H](CO)[C@@H](O)[C@H](O)[C@H]3O)[C@@H]2[C@H]2OC(=O)[C@H](C)[C@@H]2CC1	none
O=C1CCC2(CCCN(C(=O)c3ccc(=O)[nH]c3)C2)CN1CCc1cnc[nH]1 (centres undefined)	none
CCc1ccc(NCc2cc3cc4c(cc3n(CC(=O)Nc3ccc(Cl)cc3)c2=O)OCO4)cc1	nsP2pro inh inconclusive | CHIKV nsP2 cell inactive
O=[S+]([O-])(NC[C@H]1CCC[C@H](CN[S+](=O)([O-])c2c(F)cccc2F)C1)c1ccc2c(c1)OCCO2	none
O=C(c1ccccc1O)N(Cc1ccccc1)Cc1cccs1	none
Cc1ccc(S(=O)(=O)/C=C/C#N)cc1	nsP2pro inh 0.88µM | CHIKV nsP2 cell inconclusive | NSP2 full ctr 0.92µM | Furin counter inactive | NS23 peptide cs 4.6µM | Papain counter inactive | nsP2pro confirm 0.28µM | HCV NS3 counter inactive
Fc1ccc(-n2cc(CCCCN3CCC4(CC3)OCc3ccccc34)c3ccccc32)cc1	none
CCCS(=O)(=O)Nc1ccc(=O)n2c1[C@@H]1C[C@@H](CN(C(=O)Nc3ccc(OC)cc3)C1)C2	nsP2pro inh inconclusive | CHIKV nsP2 cell inactive | NSP2 full ctr inconclusive | Furin counter inactive | NS23 peptide cs inconclusive | Papain counter inactive | nsP2pro confirm inconclusive | HCV NS3 counter inconclusive
C=C[C@@]12COC(=O)C(=C)[C@@H]1[C@@H](O)[C@H](C(=C)C(=O)OC)[C@@H](O)C2	none
c1nc(N2CCCCC2)c2cc(-c3ccc4c(c3)OCO4)ccc2n1	none
COc1ccc(NCc2cc3cc4c(cc3n(CC(=O)Nc3ccc(C)cc3C)c2=O)OCO4)cc1	nsP2pro inh inconclusive | CHIKV nsP2 cell inactive
Cc1cc(C)nc(/N=C(\NC#N)N2CCN(c3cccc(C(F)(F)F)c3)CC2)c1	none
CC(C)CN1C(=O)N(Cc2ccccn2)C(=O)C12CCN(Cc1ccc3c(c1)CCO3)CC2	none
CN(C)c1ccc(NC(=O)NS(=O)(=O)c2ccc(Cl)cc2)cc1	none
C[C@@H](O[C@H]1OCCN(Cc2nn(P(=O)(O)O)c(=O)[nH]2)[C@H]1c1ccc(F)cc1)c1cc(C(F)(F)F)cc(C(F)(F)F)c1	none
CC(C)NC(=O)OC[C@H]1C[C@@H]2CCN1C[C@@H]2c1cc(C2CCCC2)nc(-c2ccncc2)n1	nsP2pro inh 5µM | CHIKV nsP2 cell inactive | NSP2 full ctr 6.5µM | Furin counter inconclusive | NS23 peptide cs 18µM | Papain counter inactive | nsP2pro confirm 8µM | HCV NS3 counter 10µM
COc1cc(OC)cc(OCc2nnc(C(=O)N3CCC[C@@H]3C)n2-c2ccccc2)c1	none
CC(=O)NC(C(=O)O[C@H]1CCC(C)(C)[C@@H]2CC=C3C(=O)OCC3(O)[C@@]12C)C(C)C (some centres undefined)	none
Cc1ccc(NC(=O)Cn2c(=O)n(CCC(=O)NCc3ccc4c(c3)OCO4)c(=O)c3sccc32)c(C)c1	none
CCOc1ccc(C(=O)Nc2ccc(-c3nc4ccccc4s3)cc2)cc1[N+](=O)[O-]	none
COc1ccccc1N1CCN(C(c2ccc(Cl)cc2)c2nnc(-c3cccc(F)c3)o2)CC1 (centres undefined)	none
CC(=O)N(C(C)=O)n1c(C)nc2sc3c(c2c1=O)CCNC3	none
O=C(NC1CCCCC1)OC[C@H]1C[C@@H]2CCN1C[C@@H]2c1cc(C2CCCC2)nc(-c2ccncc2)n1	nsP2pro inh 7.9µM | CHIKV nsP2 cell inactive | NSP2 full ctr inconclusive | Furin counter inconclusive | NS23 peptide cs inconclusive | Papain counter inactive | nsP2pro confirm 9µM | HCV NS3 counter 15µM
COc1ccc(N2CCN(C(c3ccccc3)c3nnc(-c4ccccc4Cl)o3)CC2)cc1 (centres undefined)	nsP2pro inh inconclusive | CHIKV nsP2 cell inconclusive
O=c1c2ccccc2[se]n1-c1ccccc1	nsP2pro inh 4.4µM | CHIKV nsP2 cell inconclusive | NSP2 full ctr inconclusive | Furin counter 2.1µM | NS23 peptide cs 9.2µM | Papain counter inactive | nsP2pro confirm 2.2µM | HCV NS3 counter 3.7µM
CN1CCCC2(CCN(c3nc4c(cc3C(N)=O)CCC4)C2)C1=O (centres undefined)	none
COc1ccc(CNC(=O)CC[C@]23CC[C@](C)(O)C[C@H]2C(C)(C)C[C@@H]3NC2CCOCC2)cc1	none
O=C1CCCC2=C1C(c1cccnc1)N=C(Nc1nc3ccccc3o1)N2 (centres undefined)	none
N=c1c2c(ccn1CCc1ccccc1)Oc1ccc3ccccc3c1C2c1ccccc1 (centres undefined)	none
CCCC(=O)C1CCN(c2ncnc3c2CN(C(=O)c2ccc(-c4ccccc4)cc2)CC3)CC1	none
CCCS(=O)(=O)N1CCCC1C(=O)Nc1ccccc1-c1ccc(OC)cc1 (centres undefined)	none
[O-][n+]1onc(-c2ccccc2)c1/C=N/O	none
O=C(Nc1ccc(S(=O)(=O)Nc2nccs2)cc1)C(c1ccccc1)c1ccccc1	none
Cc1ccnc(NC(=S)N2CCN(c3ccc(Cl)cc3)CC2)c1	none
Cc1ccc(CNS(=O)(=O)c2ccc3[nH]c4c(c3c2)CCCC4)cc1	none

High-throughput results deposited in PubChem BioAssay by National Center for Advancing Translational Sciences (NCATS).
